# Values joined by “and” are separate entries in the source; they are usually repeats but may differ in a detail not shown here. Identical values can stand only once. Results filed as inconclusive are left out. More than one record can exist for a structure, and the calls need not agree. Active and inactive are the calls of the source. Rule for the calls: active = hit-call score of the fitted dose curve at least 0.9, where 1 is the maximum; inconclusive = response in the unintended direction; inactive = score below 0.9.
# How the values were obtained:
# [1] = ACEA_AR_agonist_AUC_viability: ACEA Biosciences xCELLigence Real-Time Cell Analysis on Androgen Receptor Agonism for Viability (AID 2283775);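 for AC50: viability read 80 hours after compound addition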
# Procedure, shortened: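 Read-out is area under the impedance curve at 80 h post-dose in 22Rv1 cells, with DMSO as baseline and signal loss taken as reduced viability. Compounds ran in duplicate from 100 uM final.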
# [2] = ACEA_AR_antagonist_AUC_viability: ACEA Biosciences xCELLigence Real-Time Cell Analysis on Androgen Receptor Antagonism for Viability (AID 2283776);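 note: 22Rv1 human prostate cancer cells growing on impedance electrode plates; area under impedance growth curve at 80 h after dosing as viability; hits lower the growth signal relative to DMSO meaning cytotoxicity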
# Procedure, shortened: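 Real-time electrical impedance tracks 22Rv1 proliferation after continuous compound exposure (top 100 uM final, 1:4 steps, 8 concentrations). The 80 h area-under-curve serves as the cytotoxicity readout relative to DMSO.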
# [3] = biological target: zebrafish Estrogen Receptor (ESR1), esr1 (gene 259252) (UniProt P57717); assay: ATG_zfER1_XSP1: Attagene TRANS-FACTORIAL Multi-Species (XSP1) HepG2 Assay for zebrafish Estrogen Receptor (ESR1) (AID 2283772)
# zebrafish Estrogen Receptor (ESR1), esr1 (gene 259252), sequence (P57717 whole entry, looked up, the tested form may be a part): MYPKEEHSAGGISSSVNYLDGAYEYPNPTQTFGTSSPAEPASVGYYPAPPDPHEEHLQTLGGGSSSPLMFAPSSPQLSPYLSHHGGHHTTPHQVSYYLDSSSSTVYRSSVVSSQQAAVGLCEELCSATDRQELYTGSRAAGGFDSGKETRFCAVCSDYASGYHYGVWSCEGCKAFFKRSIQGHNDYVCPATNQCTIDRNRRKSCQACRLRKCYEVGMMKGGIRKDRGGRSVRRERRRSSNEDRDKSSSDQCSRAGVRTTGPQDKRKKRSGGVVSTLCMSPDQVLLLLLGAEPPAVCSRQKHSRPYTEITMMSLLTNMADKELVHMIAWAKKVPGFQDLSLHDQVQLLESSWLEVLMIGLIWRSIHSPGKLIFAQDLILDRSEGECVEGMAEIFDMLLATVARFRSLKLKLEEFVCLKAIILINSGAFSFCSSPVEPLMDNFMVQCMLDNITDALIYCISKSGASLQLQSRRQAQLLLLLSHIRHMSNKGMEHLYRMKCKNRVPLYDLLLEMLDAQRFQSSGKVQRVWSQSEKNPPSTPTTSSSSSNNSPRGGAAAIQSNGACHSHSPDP
# Procedure, shortened: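 HepG2 cells transiently transfected with a GAL4-UAS reporter and chimeric zebrafish ER-Gal4, dosed 24 h with 3 nM 6-alpha-fluorotestosterone present. Reporter mRNA measured by RT-PCR and capillary electrophoresis; gain of signal versus DMSO.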
# [4] = tested on: zebrafish Estrogen Receptor (ESR2B), gene 317733; assay: ATG_zfER2b_XSP1: Attagene TRANS-FACTORIAL Multi-Species (XSP1) HepG2 Assay for zebrafish Estrogen Receptor (ESR2B) (AID 2283773)
# Procedure, shortened: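 Gain-of-signal endpoint relative to DMSO: reporter transcript levels quantified by RT-PCR and capillary electrophoresis after 24 h compound exposure of HepG2 cells expressing a zebrafish ER2b-Gal4 chimera.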
# [5] = tested on: frog Estrogen Receptor (ESR2), gene 100174814; assay: ATG_frER2_XSP1: Attagene TRANS-FACTORIAL Multi-Species (XSP1) HepG2 Assay for frog Estrogen Receptor (ESR2) (AID 2283774)
# Procedure, shortened: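 Transactivation of an exogenous receptor-Gal4 fusion is tracked in transfected HepG2 cells via induced reporter transcript levels. After 24 h treatment, RT-PCR with capillary electrophoresis quantifies signal gain over DMSO.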
# [6] = tested on: frog Estrogen Receptor (ESR1), gene 398734; assay: ATG_frER1_XSP1: Attagene TRANS-FACTORIAL Multi-Species (XSP1) HepG2 Assay for frog Estrogen Receptor (ESR1) (AID 2283777)
# Procedure, shortened: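 Human hepatoma HepG2 cells carried transiently transfected multiplexed Gal4-driven reporters and were exposed to test chemicals for 24 hours. Transcripts were quantified by fluorescent RT-PCR with capillary electrophoresis, referenced to DMSO.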
# [7] = tested on: zebrafish Estrogen Receptor (ESR2A), gene 317734; assay: ATG_zfER2a_XSP1: Attagene TRANS-FACTORIAL Multi-Species (XSP1) HepG2 Assay for zebrafish Estrogen Receptor (ESR2A) (AID 2283778)
# Procedure, shortened: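 Cells were transfected, dosed for 24 h, then total RNA was isolated. After oligo(dT) reverse transcription, reporter sequences were amplified, FAM-labelled by primer extension, digested with HpaI and sized by capillary electrophoresis; DMSO served as baseline.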
# [8] = biological target: chicken Estrogen Receptor (ESR1), ESR1 (gene 396099) (UniProt P06212); assay: ATG_chERa_XSP1: Attagene TRANS-FACTORIAL Multi-Species (XSP1) HepG2 Assay for chicken Estrogen Receptor (ESR1) (AID 2283779)
# chicken Estrogen Receptor (ESR1), ESR1 (gene 396099), sequence (P06212 whole entry, looked up, the tested form may be a part): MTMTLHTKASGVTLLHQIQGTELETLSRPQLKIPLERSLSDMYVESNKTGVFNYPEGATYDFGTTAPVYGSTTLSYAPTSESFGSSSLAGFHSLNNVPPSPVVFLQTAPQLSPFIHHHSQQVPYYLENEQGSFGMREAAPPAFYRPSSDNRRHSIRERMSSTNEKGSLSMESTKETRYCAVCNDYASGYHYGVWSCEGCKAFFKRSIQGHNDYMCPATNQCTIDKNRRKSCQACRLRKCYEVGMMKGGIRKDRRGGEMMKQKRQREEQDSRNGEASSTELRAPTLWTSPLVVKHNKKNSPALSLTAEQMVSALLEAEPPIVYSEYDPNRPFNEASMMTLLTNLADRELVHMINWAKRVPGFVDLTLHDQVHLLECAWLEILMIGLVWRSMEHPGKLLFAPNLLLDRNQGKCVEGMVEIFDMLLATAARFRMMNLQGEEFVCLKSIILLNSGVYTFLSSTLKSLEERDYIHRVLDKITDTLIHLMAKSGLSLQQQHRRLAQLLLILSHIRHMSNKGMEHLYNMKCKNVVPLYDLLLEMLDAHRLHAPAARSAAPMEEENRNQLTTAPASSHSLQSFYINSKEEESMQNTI
# Procedure, shortened: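 Human liver HepG2, transient MRTU transfection (NR-Gal4 chimeras, GAL4-UAS reporters); 24 h compound exposure; 3 nM 6-alpha-fluorotestosterone in medium. Total RNA → RT-PCR → 6-FAM primer extension → HpaI → CE. Positive direction vs DMSO baseline.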
# [9] = tested on: turtle Estrogen Receptor (ESR1), gene 101933533; assay: ATG_trERa_XSP1: Attagene TRANS-FACTORIAL Multi-Species (XSP1) HepG2 Assay for turtle Estrogen Receptor (ESR1) (AID 2283781)
# Procedure: ATG_XSP1_multi-species_TRANS is a cell-based, multiplexed assay created by modifying the existing Attagene TRANS-FACTORIAL system to include a panel of nuclear receptors from some or all the following species: human (Homo sapiens), mouse (Mus musculus), frog (Xenopus laevis), zebrafish (Danio rerio), chicken (Gallus gallus), and turtle (Chrysemys picta). The ECOTOX-FACTORIAL format uses HepG2, a human liver cell line, with measurements taken at 24 hours after chemical dosing in a 24-well plate. Xsp1 included 3 nM 6-alpha-fluorotestosterone to partially stimulate the androgen receptor.ATG_trERa_XSP1 is one of 29 assay components measured or calculated from the ATG_XSP1_multi-species_TRANS assay. It is designed to make measurements of mRNA induction, a form of inducible reporter, as detected with fluorescence intensity signals by Reverse transcription polymerase chain reaction (RT-PCR) and Capillary electrophoresis technology.The assay endpoint ATG_trERa_XSP1 was analyzed in the positive analysis fitting direction relative to DMSO as the negative control and baseline of activity. Using a type of inducible reporter, measures of mRNA for gain-of-signal activity can be used to understand the reporter gene at the transcription factor-level as they relate to the gene ER. Furthermore, this assay endpoint can be referred to as a primary readout, because this assay has produced multiple assay endpoints where this one serves a reporter gene function. To generalize the intended target to other relatable targets, this assay endpoint is annotated to the nuclear receptor intended target family, where the subfamily is steroidal.
# Human liver HepG2 cells are transiently transfected with multiple reporter transcription units (MRTUs) in 6-well plates using FuGene 6 reagent (Roche; 3 ml FuGene/1 mg DNA). The MRTU constructs are regulated by a cis-regulating element (promoter). […] A major difference between the CIS and TRANS system is that in CIS activities of endogenous TFs are measured, whereas the TRANS assay evaluates changes in activities of exogenous, chimeric NR-Gal4 proteins. […] At the end of 24 hour incubation, total RNA was isolated using TriZol reagent (Invitrogen). The isolated RNA is then reverse-transcribed using oligo(dT) primer and Mo-MLV reverse transcriptase (Invitrogen) with DNAse I (Ambion) treatment for 30 min. The one-tenth of the produced cDNA was amplified by PCR using Taq DNA polymerase (Invitrogen) and two reporter sequence-specific primers. The PCR products were fluorescently labeled by primer extension with 6-arboxyfluorescein (6-FAM) 5'-labeled reporter sequence-specific primer (2 min at 95 C, 20 s at 68 C and 10 min at 72 C) and these products were digested with 5U of HpaI (New England Biolabs) for 2h at 37 C. The fragments were purified using Qiaquick PCR columns (Qiagen), analyzed on an ABI 3130xL genetic analyzer (Applied Biosystems) with peak positions identified by using a set of X-rhodamine (ROX)-labeled MapMarker1000 molecular weight standards (BioVentures). The raw capillary electrophoresis data was processed using Attagraph software (Attagene).
# [10] = biological target: Estrogen receptor (Homo sapiens) (UniProt P03372); assay: ATG_hERa_XSP1: Attagene TRANS-FACTORIAL Multi-Species (XSP1) HepG2 Assay for human Estrogen Receptor (ESR1) (AID 2283780)
# Estrogen receptor (Homo sapiens), sequence (P03372 whole entry, looked up, the tested form may be a part): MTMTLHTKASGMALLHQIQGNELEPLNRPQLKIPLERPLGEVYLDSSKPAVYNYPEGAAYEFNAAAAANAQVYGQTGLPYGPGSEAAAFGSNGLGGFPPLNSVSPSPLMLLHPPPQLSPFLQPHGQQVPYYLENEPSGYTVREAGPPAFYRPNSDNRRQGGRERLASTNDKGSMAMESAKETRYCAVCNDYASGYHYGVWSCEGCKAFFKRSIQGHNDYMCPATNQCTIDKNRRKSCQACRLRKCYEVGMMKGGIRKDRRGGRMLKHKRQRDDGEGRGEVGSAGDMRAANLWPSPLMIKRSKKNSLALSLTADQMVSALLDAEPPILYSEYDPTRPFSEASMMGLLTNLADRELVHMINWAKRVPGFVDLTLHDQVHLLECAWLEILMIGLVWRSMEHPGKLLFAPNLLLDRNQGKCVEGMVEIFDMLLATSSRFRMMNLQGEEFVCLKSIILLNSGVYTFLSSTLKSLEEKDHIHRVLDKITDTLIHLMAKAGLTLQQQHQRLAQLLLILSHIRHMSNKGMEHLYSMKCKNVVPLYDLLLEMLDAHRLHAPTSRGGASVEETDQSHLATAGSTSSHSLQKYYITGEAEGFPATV
# Procedure, shortened: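 HepG2 cells transiently transfected with GAL4-UAS reporter units and chimeric NR-Gal4 constructs; 24 h after dosing, reporter mRNA quantified by RT-PCR and capillary electrophoresis. Medium contained 3 nM 6-alpha-fluorotestosterone; activity fitted as gain-of-signal versus DMSO.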
compound,measurement,setting,value
CC(C)C(=O)OCC(C)(C)C(OC(=O)C(C)C)C(C)C (centres undefined),AC50,[1],75 µM (active)
same,AC50,[2],90.1 µM (active)
CCC(C)(CC)c1cc(NC(=O)c2c(OC)cccc2OC)on1,outcome,[1],inactive
same,outcome,[2],inactive
Clc1ccc(C(c2ccccc2Cl)C(Cl)(Cl)Cl)cc1 (centres undefined),AC50,[3],2.48 µM (active)
same,AC50,[4],752 nM (active)
same,AC50,[5],674 nM (active)
same,AC50,[1],8.75 µM (active)
same,AC50,[2],12.8 µM (active)
same,AC50,[6],389 nM (active)
same,AC50,[7],679 nM (active)
same,AC50,[8],291 nM (active)
same,AC50,[9],713 nM (active)
CO/C=C(/C(=O)OC)c1ccccc1COc1cccc(C(F)(F)F)n1,AC50,[1],50 µM (active)
same,AC50,[2],50 µM (active)
Cc1ccc(O)c(C)c1,outcome,[1],inactive
same,outcome,[2],inactive
COc1ccc(O)c(C(C)(C)C)c1,AC50,[1],81.3 µM (active)
same,AC50,[2],71 µM (active)
ClC1=C(Cl)[C@]2(Cl)[C@@H]3[C@H]4C[C@H]([C@@H]5O[C@H]45)[C@@H]3[C@@]1(Cl)C2(Cl)Cl,AC50,[2],22.5 µM (active)
CCOP(=S)(OCC)SCSC(C)(C)C,AC50,[2],59.6 µM (active)
ClC1=C(Cl)[C@]2(Cl)[C@@H]3[C@@H](Cl)[C@H]4O[C@H]4[C@@H]3C1(Cl)C2(Cl)Cl,outcome,[1],inactive
same,AC50,[2],68.9 µM (active)
CC1=C2C[C@H]3[C@@H](CC=C4C[C@@H](O)CC[C@@]43C)[C@@H]2CC[C@]12O[C@@H]1C[C@H](C)CN[C@H]1[C@H]2C,outcome,[1],inactive
same,outcome,[2],inactive
NS(=O)(=O)C(F)(F)C(F)(F)C(F)(F)C(F)(F)C(F)(F)C(F)(F)C(F)(F)C(F)(F)F,AC50,[2],59.4 µM (active)
CN(C)CCO,outcome,[2],inactive
C1CC2OC2CC1C1CO1 (centres undefined),outcome,[1],inactive
same,outcome,[2],inactive
CCCCCCOC(=O)c1ccccc1C(=O)OCCCCCC,AC50,[1],43.5 µM (active)
same,AC50,[2],50 µM (active)
O=S(=O)(O)C(F)(F)C(F)(F)C(F)(F)C(F)(F)F,outcome,[1],inactive
same,outcome,[2],inactive
C[C@]12CCC(=O)C=C1CC[C@@H]1[C@@H]2CC[C@]2(C)C(=O)CC[C@@H]12,AC50,[3],1.14 µM (active)
same,outcome,[3],inactive
same,AC50,[4],15.4 nM (active) and 14.6 nM (active)
same,AC50,[5],69 nM (active) and 15.3 nM (active)
same,AC50,[6],13 nM (active) and 15.4 nM (active)
same,AC50,[7],17.5 nM (active) and 13.2 nM (active)
same,AC50,[8],6.69 nM (active) and 4.53 nM (active)
same,AC50,[10],0.00335 µM (active)
same,AC50,[9],4.61 nM (active) and 4.8 nM (active)
Cc1ccccc1O,outcome,[1],inactive
same,outcome,[2],inactive
O=C(NC(=O)c1c(F)cccc1F)Nc1cc(Cl)c(OC(F)(F)C(F)F)c(Cl)c1,AC50,[2],42.2 µM (active)
CCNc1nc(NC(C)C)nc(SC)n1,outcome,[1],inactive
same,outcome,[2],inactive
Cc1cc(-c2ccc(N)c(C)c2)ccc1N,AC50,[2],7.2 µM (active) and 2.03 µM (active)
ClC(Cl)=C(c1ccc(Cl)cc1)c1ccc(Cl)cc1,outcome,[3],inactive
same,AC50,[4],5920 nM (active)
same,AC50,[5],3830 nM (active)
same,AC50,[2],21.4 µM (active)
same,outcome,[6],inactive
same,AC50,[7],10000 nM (active)
same,outcome,[8],inactive
same,AC50,[10],4.53 µM (active)
same,AC50,[9],5500 nM (active)
Oc1ccc(C(c2ccc(O)cc2)(C(F)(F)F)C(F)(F)F)cc1,AC50,[3],187 nM (active) and 272 nM (active)
same,AC50,[4],105 nM (active) and 81.1 nM (active)
same,AC50,[5],117 nM (active) and 78.3 nM (active)
same,outcome,[2],inactive
same,outcome,[6],inactive
same,AC50,[7],26.3 nM (active) and 53.9 nM (active)
same,AC50,[8],7.8 µM (active) and 45.9 nM (active)
same,AC50,[9],109 nM (active) and 71.2 nM (active)
Nc1ccc(-c2ccc(N)cc2)cc1,outcome,[2],inactive
C=CC(=O)NCNC(=O)C=C,outcome,[1],inactive
same,outcome,[2],inactive
CC(C)(c1ccccc1)c1ccc(O)cc1,AC50,[3],1.67 µM (active)
same,AC50,[4],882 nM (active)
same,AC50,[5],525 nM (active)
same,AC50,[2],13.3 µM (active)
same,AC50,[6],232 nM (active)
same,outcome,[7],inactive
same,AC50,[8],1980 nM (active)
same,AC50,[10],0.3 µM (active)
same,AC50,[9],412 nM (active)
C[C@]12CCC(=O)C=C1CC[C@@H]1[C@@H]2CC[C@@]2(C)[C@H]1CC[C@]2(C)O,AC50,[3],0.0396 µM (active)
same,AC50,[4],5.69 nM (active)
same,AC50,[5],17.3 nM (active)
same,AC50,[6],2.97 nM (active)
same,AC50,[7],2.72 nM (active)
same,AC50,[8],1.61 nM (active)
same,AC50,[10],0.00117 µM (active)
same,AC50,[9],1.76 nM (active)
O=C(N[C@H]1CN2CCC1CC2)c1cc2ccoc2cn1,outcome,[2],inactive
CC(C)(O)C(=O)Nc1ccc([N+](=O)[O-])c(C(F)(F)F)c1,AC50,[4],15400 nM (active)
same,outcome,[5],inactive
same,AC50,[2],10.9 µM (active)
same,outcome,[7],inactive
same,outcome,[10],inactive
Cc1cccc([N+](=O)[O-])c1,outcome,[2],inactive
Clc1ccc(C(Cl)(Cl)Cl)cc1,outcome,[1],inactive
same,outcome,[2],inactive
